The text below walks through data of article PMC7862700, “An all-to-all approach to the identification of sequence-specific readers for epigenetic DNA modifications on cytosine”.

Assay in all cases: DAPPL (digital affinity profiling via proximity ligation, sequencing); 10 mM Tris-HCl pH 7.5, 50 mM NaCl, 1 mM DTT, 4% glycerol, room temperature, 30 min; GST-TFs on glutathione beads, 16-mer random dsDNA library, 0.1% formaldehyde crosslink after washing; high values mean tight binding
Common to all, as to conditions: protein: recombinant; tags: N-terminal GST; dsDNA, one strand shown

Test [1] concerns the target T1, ELK1 (Homo sapiens, UniProt P19419 1-428).
T1 sequence: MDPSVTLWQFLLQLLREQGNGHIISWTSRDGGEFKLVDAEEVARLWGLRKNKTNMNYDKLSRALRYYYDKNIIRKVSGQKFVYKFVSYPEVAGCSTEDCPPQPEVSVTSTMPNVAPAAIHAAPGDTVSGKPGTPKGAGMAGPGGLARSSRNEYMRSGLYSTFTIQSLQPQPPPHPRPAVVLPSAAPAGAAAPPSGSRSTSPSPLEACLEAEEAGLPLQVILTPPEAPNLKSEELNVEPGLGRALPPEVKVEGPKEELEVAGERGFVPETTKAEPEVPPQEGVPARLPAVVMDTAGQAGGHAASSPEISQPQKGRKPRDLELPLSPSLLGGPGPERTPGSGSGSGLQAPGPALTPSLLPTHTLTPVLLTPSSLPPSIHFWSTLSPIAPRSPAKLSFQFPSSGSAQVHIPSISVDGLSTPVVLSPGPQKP
The essentials: (§1)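 Beads coated with glutathione captured GST-fused human transcription factors that had been expressed in yeast, and the factors were then given DNA barcodes and pooled with a tag-only sample. The pools were incubated with 200 nmole of a random double-stranded 16-mer DNA library in Tris/NaCl/DTT/glycerol buffer for 30 min at room temperature, washed, crosslinked with 0.1% formaldehyde and proximity-ligated with BsaI/T4 ligase at 37 °C for 1 h. PCR amplification and Illumina NextSeq500 sequencing came last. Binding signal is each hexamer's read frequency for a factor divided by its frequency for the tag-only sample.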

Test [2] deals with T2, GABPA (Homo sapiens, UniProt Q06546 1-454).
T2 sequence: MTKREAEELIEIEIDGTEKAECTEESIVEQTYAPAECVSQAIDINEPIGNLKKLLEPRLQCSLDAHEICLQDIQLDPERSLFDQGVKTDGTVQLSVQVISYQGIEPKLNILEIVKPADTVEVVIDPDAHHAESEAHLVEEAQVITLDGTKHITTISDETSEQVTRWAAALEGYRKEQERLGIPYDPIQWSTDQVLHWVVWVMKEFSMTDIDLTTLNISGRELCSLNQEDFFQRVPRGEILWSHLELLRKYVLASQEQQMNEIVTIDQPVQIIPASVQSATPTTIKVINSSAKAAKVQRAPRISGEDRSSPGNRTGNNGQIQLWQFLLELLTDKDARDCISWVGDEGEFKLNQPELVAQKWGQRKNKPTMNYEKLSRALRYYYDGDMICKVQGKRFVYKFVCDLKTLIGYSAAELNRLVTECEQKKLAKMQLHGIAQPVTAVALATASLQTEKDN
The method in brief: as §1

Test [3] deals with T3, ERG (Homo sapiens, UniProt P11308 1-479).
T3 sequence: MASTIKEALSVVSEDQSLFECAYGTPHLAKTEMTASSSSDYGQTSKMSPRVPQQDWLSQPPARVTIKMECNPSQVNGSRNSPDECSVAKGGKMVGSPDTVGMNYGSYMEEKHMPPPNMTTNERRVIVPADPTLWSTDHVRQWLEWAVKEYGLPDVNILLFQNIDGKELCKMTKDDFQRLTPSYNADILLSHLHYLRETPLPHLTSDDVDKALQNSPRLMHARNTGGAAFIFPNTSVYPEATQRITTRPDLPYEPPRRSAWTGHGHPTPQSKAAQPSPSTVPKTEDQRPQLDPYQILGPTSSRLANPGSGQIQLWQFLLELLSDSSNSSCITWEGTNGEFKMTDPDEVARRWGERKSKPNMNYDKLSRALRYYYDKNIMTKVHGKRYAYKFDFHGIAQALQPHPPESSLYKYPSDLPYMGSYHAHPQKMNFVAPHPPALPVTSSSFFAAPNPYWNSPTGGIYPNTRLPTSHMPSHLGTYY
The method in brief: as §1

For test [4], the target named is ELF1 (Homo sapiens, UniProt P32519 1-619). The method in brief: as §1
ELF1, sequence (P32519 whole entry): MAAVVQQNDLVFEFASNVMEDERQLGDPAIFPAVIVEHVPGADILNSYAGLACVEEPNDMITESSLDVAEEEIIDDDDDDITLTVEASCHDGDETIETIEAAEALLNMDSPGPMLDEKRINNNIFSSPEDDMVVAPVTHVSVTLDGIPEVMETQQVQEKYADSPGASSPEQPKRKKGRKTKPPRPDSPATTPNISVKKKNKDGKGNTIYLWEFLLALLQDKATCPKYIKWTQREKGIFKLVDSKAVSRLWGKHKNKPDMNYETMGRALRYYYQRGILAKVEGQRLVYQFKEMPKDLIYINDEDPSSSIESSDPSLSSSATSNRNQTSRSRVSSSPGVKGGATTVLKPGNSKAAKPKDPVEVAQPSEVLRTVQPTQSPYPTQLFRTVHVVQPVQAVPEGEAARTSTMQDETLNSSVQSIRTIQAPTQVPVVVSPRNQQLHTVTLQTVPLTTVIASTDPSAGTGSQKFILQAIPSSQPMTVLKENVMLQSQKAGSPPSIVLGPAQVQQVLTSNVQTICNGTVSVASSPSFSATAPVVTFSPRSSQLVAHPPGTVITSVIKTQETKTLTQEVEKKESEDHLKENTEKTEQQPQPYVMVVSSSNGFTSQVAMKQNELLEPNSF
In test [5] the target is T4, EHF (Homo sapiens, UniProt Q9NZC4 1-300).
T4 sequence: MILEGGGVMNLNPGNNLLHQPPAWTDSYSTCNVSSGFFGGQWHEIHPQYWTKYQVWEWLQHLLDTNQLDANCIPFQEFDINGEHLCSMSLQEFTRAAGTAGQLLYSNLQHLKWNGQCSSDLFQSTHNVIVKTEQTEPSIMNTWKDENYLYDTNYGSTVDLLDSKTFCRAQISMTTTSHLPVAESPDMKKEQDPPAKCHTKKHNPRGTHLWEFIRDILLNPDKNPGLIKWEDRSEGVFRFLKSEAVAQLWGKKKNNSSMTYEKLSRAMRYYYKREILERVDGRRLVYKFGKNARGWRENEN
The essentials: as §1

For test [6], the target named is SPI1 (Homo sapiens, UniProt P17947 1-270). The essentials:
as §1

The target in test [7] is T5, FEV (Homo sapiens, UniProt Q99581 1-238).
T5 sequence: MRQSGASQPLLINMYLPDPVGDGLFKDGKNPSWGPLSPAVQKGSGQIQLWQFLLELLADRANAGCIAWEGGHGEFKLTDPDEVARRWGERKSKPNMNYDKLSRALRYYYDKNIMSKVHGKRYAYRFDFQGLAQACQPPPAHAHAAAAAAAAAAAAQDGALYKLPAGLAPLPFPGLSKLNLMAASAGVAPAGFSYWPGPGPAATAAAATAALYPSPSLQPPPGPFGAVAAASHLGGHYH
The method in brief:
as §1

The target in test [8] is ETV5 (Homo sapiens, UniProt P41161 1-510). The essentials: as §1
ETV5, sequence (P41161 whole entry): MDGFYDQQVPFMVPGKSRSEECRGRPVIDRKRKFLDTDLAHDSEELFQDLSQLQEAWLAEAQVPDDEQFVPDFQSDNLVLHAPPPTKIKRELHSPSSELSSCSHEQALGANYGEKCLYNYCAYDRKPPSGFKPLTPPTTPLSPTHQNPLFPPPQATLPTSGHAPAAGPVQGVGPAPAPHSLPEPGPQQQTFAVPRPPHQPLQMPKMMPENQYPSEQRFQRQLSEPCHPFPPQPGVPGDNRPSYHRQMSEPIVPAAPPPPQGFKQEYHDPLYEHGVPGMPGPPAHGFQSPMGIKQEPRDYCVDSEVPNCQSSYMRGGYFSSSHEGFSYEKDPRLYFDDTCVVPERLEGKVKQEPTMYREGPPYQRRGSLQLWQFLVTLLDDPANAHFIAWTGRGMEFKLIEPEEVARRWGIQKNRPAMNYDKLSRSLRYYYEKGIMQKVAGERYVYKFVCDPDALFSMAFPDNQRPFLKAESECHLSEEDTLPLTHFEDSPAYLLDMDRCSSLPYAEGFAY
Test [9] deals with ELF4 (Homo sapiens, UniProt Q99607 1-663). The essentials:
as §1

Test [10] concerns the target T6, ELK4 (Homo sapiens, UniProt P28324-2 1-405).
T6 sequence: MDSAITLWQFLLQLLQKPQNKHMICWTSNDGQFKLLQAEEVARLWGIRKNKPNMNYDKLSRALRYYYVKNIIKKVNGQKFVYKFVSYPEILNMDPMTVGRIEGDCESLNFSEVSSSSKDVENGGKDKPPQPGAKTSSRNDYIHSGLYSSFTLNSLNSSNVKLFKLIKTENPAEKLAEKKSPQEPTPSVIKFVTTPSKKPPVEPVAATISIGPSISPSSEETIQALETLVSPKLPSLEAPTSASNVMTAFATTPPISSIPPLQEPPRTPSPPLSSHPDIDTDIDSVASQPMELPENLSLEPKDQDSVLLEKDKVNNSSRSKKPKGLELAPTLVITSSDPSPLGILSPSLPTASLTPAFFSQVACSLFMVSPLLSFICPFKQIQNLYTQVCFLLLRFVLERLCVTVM
The essentials:
as §1

Test [11] concerns the target T7, ETV2 (Homo sapiens, UniProt O00321 1-342).
T7 sequence: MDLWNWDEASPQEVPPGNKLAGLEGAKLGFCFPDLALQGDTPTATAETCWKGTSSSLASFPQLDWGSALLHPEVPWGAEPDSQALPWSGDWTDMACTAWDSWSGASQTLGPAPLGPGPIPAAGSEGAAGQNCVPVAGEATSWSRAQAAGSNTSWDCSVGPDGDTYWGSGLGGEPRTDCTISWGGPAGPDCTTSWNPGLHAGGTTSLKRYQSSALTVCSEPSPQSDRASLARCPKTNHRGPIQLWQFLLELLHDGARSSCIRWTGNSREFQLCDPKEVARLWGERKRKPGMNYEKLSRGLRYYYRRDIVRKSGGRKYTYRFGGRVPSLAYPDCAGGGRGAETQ
The method in brief: as §1

The target of test [12] is ETV1 (Homo sapiens, UniProt P50549 1-477). The essentials:
as §1

In test [13] the target is T8, ERF (Homo sapiens, UniProt P50548 1-548).
T8 sequence: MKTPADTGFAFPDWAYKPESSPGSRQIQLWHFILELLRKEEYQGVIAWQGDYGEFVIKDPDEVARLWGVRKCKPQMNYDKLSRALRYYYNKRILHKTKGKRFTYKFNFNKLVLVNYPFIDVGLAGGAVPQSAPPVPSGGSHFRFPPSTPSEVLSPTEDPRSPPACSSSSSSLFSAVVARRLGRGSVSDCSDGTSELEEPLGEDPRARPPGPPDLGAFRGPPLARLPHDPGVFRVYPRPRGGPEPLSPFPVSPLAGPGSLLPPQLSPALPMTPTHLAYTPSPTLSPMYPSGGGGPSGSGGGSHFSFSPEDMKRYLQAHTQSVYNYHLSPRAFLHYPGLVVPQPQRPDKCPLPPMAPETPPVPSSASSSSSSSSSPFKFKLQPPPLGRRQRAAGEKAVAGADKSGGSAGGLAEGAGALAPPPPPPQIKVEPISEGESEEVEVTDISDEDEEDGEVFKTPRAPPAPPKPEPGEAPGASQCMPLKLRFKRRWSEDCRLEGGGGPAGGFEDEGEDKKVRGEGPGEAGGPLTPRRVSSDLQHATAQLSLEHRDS
The method in brief:
as §1

Test [14] has as its target T9, ETV3L (Homo sapiens, UniProt Q6ZN32 1-361).
T9 sequence: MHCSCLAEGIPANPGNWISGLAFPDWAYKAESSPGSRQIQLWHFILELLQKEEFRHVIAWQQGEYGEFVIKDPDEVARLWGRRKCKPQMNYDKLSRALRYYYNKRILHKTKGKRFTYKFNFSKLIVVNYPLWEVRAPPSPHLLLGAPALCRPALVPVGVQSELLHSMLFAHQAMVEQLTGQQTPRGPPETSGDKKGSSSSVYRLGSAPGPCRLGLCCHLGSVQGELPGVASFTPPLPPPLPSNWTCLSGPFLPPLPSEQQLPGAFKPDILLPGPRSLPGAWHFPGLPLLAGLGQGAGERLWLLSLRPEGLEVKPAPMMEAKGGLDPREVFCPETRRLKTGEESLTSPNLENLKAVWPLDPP
The essentials: as §1

For test [15], the target named is T10, ETS2 (Homo sapiens, UniProt P15036 1-469).
T10 sequence: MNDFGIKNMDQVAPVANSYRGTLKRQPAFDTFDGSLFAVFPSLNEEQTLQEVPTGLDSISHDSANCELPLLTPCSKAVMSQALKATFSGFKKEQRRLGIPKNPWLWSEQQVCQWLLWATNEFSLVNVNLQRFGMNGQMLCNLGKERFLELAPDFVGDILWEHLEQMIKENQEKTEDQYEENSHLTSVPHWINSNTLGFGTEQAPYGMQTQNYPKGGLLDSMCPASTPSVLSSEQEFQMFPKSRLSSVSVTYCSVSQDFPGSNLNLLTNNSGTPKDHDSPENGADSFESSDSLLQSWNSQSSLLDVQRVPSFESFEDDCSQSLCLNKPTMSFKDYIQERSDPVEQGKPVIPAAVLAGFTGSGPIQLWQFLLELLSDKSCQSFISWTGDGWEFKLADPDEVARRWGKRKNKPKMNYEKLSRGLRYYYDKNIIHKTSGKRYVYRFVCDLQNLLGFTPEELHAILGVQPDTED
The method in brief: as §1

The target in test [16] is T11, ETV7 (Homo sapiens, UniProt Q9Y603 1-341).
T11 sequence: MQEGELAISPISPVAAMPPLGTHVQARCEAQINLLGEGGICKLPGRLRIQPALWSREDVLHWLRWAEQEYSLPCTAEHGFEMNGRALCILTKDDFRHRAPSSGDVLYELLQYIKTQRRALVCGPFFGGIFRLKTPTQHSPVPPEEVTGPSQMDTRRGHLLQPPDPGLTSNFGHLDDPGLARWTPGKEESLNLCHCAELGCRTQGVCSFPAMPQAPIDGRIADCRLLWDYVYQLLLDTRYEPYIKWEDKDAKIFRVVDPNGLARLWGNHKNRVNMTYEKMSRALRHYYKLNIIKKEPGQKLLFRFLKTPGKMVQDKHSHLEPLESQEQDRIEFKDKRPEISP
The method in brief:
as §1

The target in test [17] is T12, ETV3 (Homo sapiens, UniProt P41162-2 1-143).
T12 sequence: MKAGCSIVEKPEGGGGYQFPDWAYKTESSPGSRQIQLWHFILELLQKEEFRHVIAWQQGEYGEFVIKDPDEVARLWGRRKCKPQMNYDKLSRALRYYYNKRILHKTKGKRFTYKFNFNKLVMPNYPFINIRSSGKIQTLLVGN
The method in brief: as §1

Test [18] has as its target ETV6 (Homo sapiens, UniProt P41212 1-452). The essentials:
as §1

ETV1, sequence (P50549 whole entry): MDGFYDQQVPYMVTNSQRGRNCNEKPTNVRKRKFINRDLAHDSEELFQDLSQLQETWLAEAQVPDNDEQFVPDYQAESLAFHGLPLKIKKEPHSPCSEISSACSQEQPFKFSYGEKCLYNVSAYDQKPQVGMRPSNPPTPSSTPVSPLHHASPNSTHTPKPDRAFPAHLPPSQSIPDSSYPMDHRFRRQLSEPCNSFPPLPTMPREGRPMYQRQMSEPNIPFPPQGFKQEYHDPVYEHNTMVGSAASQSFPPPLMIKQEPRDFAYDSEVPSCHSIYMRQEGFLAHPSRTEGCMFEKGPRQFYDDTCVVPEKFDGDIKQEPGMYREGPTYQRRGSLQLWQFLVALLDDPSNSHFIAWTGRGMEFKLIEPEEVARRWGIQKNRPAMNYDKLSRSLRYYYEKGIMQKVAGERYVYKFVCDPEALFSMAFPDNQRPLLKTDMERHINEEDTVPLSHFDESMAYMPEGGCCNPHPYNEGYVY
ELF4, sequence (Q99607 whole entry): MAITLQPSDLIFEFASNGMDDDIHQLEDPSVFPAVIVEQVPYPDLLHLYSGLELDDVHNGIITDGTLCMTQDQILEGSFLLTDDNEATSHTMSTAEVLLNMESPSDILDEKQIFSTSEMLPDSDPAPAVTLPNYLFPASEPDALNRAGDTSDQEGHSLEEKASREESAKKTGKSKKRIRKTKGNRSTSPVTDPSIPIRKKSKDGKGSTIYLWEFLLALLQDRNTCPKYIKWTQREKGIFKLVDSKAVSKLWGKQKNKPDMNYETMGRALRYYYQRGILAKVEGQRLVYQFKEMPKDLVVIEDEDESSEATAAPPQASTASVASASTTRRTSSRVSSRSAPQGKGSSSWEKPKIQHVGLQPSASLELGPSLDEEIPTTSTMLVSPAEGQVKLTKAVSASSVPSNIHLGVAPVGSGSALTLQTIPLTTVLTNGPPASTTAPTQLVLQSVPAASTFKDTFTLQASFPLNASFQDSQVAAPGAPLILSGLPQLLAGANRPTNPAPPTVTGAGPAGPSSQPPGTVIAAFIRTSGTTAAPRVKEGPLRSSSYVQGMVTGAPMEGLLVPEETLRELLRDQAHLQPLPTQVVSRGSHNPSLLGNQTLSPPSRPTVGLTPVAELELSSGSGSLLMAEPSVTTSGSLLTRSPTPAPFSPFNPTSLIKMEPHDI
ETV6, sequence (P41212 whole entry): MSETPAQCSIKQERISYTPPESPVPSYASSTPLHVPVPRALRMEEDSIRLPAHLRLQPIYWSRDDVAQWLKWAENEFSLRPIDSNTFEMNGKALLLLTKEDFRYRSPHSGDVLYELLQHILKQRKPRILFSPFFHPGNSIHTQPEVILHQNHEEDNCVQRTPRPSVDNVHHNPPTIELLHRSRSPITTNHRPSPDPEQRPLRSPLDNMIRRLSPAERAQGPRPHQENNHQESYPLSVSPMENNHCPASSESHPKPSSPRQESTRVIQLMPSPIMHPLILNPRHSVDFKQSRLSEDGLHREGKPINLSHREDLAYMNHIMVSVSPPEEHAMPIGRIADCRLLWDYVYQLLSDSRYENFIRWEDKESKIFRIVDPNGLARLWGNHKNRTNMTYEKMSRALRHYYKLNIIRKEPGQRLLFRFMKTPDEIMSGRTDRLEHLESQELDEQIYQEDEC

Take CACATG: the binding signal is 1.1 fold enrichment (6-mer frequency, TF over GST control) in [1]; 1.07 fold enrichment (6-mer frequency, TF over GST control) in test [2]; 1.07 fold enrichment (6-mer frequency, TF over GST control) in test [3]; 1.16 fold enrichment (6-mer frequency, TF over GST control) in test [4]; 1.16 fold enrichment (6-mer frequency, TF over GST control) in test [5]; 1.11 fold enrichment (6-mer frequency, TF over GST control) in test [6]. For the same sequence, the binding signal in test [7] was 1.11 fold enrichment (6-mer frequency, TF over GST control); in [8], 1.1 fold enrichment (6-mer frequency, TF over GST control); in test [9], 1.09 fold enrichment (6-mer frequency, TF over GST control); in test [10], 1.23 fold enrichment (6-mer frequency, TF over GST control); in [11] it was 1.12 fold enrichment (6-mer frequency, TF over GST control); in [12], 1.1 fold enrichment (6-mer frequency, TF over GST control). For the same sequence, the binding signal is 1.12 fold enrichment (6-mer frequency, TF over GST control) in test [13]; 1.03 fold enrichment (6-mer frequency, TF over GST control) in [14]; 1.11 fold enrichment (6-mer frequency, TF over GST control) in test [15]; 1.03 fold enrichment (6-mer frequency, TF over GST control) in [16]; 1.07 fold enrichment (6-mer frequency, TF over GST control) in test [17]; 1.06 fold enrichment (6-mer frequency, TF over GST control) in test [18].
